According to PubChem BioAssay AID1159580 (chemical genetic matrix, 2015):
Hit rate of the full screen: of about 5,500 compounds, about 2,000 (36%) were called active. Not shown: some 18% with an inconclusive outcome. Rule as the data show it: active = normalized growth mostly below about 0.91 (no sharp cut-off); inconclusive = no clear call, values can overlap the other calls; inactive = mostly above about 0.92. This is one part of the list.

Test: chemical genetic growth profiling, strain panel (AID 1159580);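 also: tested at 20 µM; growth read once vehicle control cultures reached saturation at 30 °C; 1 = growth at the plate median or of vehicle wells; lower values mean less growth of the strain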
Conditions: growth OD

Measured: normalized growth

CCCN(CCC)c1c([N+](=O)[O-])cc(C(F)(F)F)cc1[N+](=O)[O-]
inactive: S. cerevisiae deletion strains, locus YJR075W, strain HOC1, stronger effect = lower value 0.994 | S. cerevisiae deletion strains, locus YKL009W, strain mrt4, stronger effect = lower value 1.03 | S. cerevisiae deletion strains, locus YKL068W, stronger effect = lower value 1.01 | S. cerevisiae deletion strains, locus YKL085W, strain MDH1 (second series), stronger effect = lower value 1 | S. cerevisiae deletion strains, locus YKL085W, strain MDH1, stronger effect = lower value 1 | S. cerevisiae deletion strains, locus YKL160W, strain elf1, stronger effect = lower value 1 | S. cerevisiae deletion strains, locus YKL190W, strain CNB1, stronger effect = lower value 1.01 | S. cerevisiae deletion strains, locus YKR001C, strain vps1, stronger effect = lower value 1.03 | S. cerevisiae deletion strains, locus YKR026C, strain gcn3, stronger effect = lower value 0.97 | S. cerevisiae deletion strains, locus YKR091W, strain srl3, stronger effect = lower value 0.999 | S. cerevisiae deletion strains, locus YLL001W, strain dnm1, stronger effect = lower value 0.999 | S. cerevisiae deletion strains, locus YLL026W, stronger effect = lower value 0.999 | S. cerevisiae deletion strains, locus YLL041C, strain sdh2, stronger effect = lower value 1 | S. cerevisiae deletion strains, locus YLR027C, strain aat2, stronger effect = lower value 1.01 | S. cerevisiae deletion strains, locus YLR039C, strain RIC1, stronger effect = lower value 0.99 | S. cerevisiae deletion strains, locus YLR058C, strain SHM2, stronger effect = lower value 1 | S. cerevisiae deletion strains, locus YLR102C, strain apc9, stronger effect = lower value 1.01 | S. cerevisiae deletion strains, locus YLR113W, strain HOG1, stronger effect = lower value 1.02 | S. cerevisiae deletion strains, locus YLR221C, strain rsa3, stronger effect = lower value 1 | S. cerevisiae deletion strains, locus YLR258W, strain gsy2, stronger effect = lower value 0.984 | S. cerevisiae deletion strains, locus YLR262C, strain YPT6 (second series), stronger effect = lower value 0.989 | S. cerevisiae deletion strains, locus YLR262C, strain YPT6, stronger effect = lower value 1.04 | S. cerevisiae deletion strains, locus YLR268W, strain sec22, stronger effect = lower value 1.02 | S. cerevisiae deletion strains, locus YLR320W, strain mms22, stronger effect = lower value 1.01 | S. cerevisiae deletion strains, locus YLR330W, strain CHS5, stronger effect = lower value 1.02 | S. cerevisiae deletion strains, locus YLR342W, strain FKS1 (second series), stronger effect = lower value 1.04 | S. cerevisiae deletion strains, locus YLR342W, strain FKS1, stronger effect = lower value 1.04 | S. cerevisiae deletion strains, locus YLR357W, strain rsc2, stronger effect = lower value 1.13 | S. cerevisiae deletion strains, locus YLR370C, strain arc18, stronger effect = lower value 1 | S. cerevisiae deletion strains, locus YLR371W, strain rom2, stronger effect = lower value 1.02 | S. cerevisiae deletion strains, locus YLR384C, strain iki3, stronger effect = lower value 1.02 | S. cerevisiae deletion strains, locus YLR418C, strain cdc73, stronger effect = lower value 1 | S. cerevisiae deletion strains, locus YML016C, strain PPZ1, stronger effect = lower value 0.982 | S. cerevisiae deletion strains, locus YML032C, strain rad52, stronger effect = lower value 1.02 | S. cerevisiae deletion strains, locus YML120C, strain ndi1, stronger effect = lower value 0.985 | S. cerevisiae deletion strains, locus YML124C, strain tub3, stronger effect = lower value 1.02 | S. cerevisiae deletion strains, locus YMR058W, strain fet3, stronger effect = lower value 0.989 | S. cerevisiae deletion strains, locus YMR078C, strain ctf18, stronger effect = lower value 1.02 | S. cerevisiae deletion strains, locus YMR125W, strain sto1, stronger effect = lower value 1.01 | S. cerevisiae deletion strains, locus YMR129W, stronger effect = lower value 1.01 | S. cerevisiae deletion strains, locus YMR205C, strain PFK2, stronger effect = lower value 0.977 | S. cerevisiae deletion strains, locus YMR223W, strain ubp8, stronger effect = lower value 1.01 | S. cerevisiae deletion strains, locus YMR231W, strain pep5, stronger effect = lower value 1.01 | S. cerevisiae deletion strains, locus YMR263W, strain SAP30, stronger effect = lower value 0.984 | S. cerevisiae deletion strains, locus YMR307W, strain GAS1, stronger effect = lower value 0.973 | S. cerevisiae deletion strains, locus YNL067W, strain RPL9B, stronger effect = lower value 1.01 | S. cerevisiae deletion strains, locus YNL071W, strain lat1, stronger effect = lower value 1 | S. cerevisiae deletion strains, locus YNL128W, strain TEP1, stronger effect = lower value 1 | S. cerevisiae deletion strains, locus YNL153C, strain GIM3, stronger effect = lower value 0.995 | S. cerevisiae deletion strains, locus YNL183C, strain NPR1, stronger effect = lower value 0.915 | S. cerevisiae deletion strains, locus YNL209W, strain ssb2, stronger effect = lower value 1.02 | S. cerevisiae deletion strains, locus YNL233W, strain BNI4, stronger effect = lower value 0.981 | S. cerevisiae deletion strains, locus YNL248C, strain rpa49, stronger effect = lower value 1.04 | S. cerevisiae deletion strains, locus YNL250W, strain rad50, stronger effect = lower value 1.01 | S. cerevisiae deletion strains, locus YNL271C, strain bni1, stronger effect = lower value 1.01 | S. cerevisiae deletion strains, locus YNL298W, strain CLA4, stronger effect = lower value 1.02 | S. cerevisiae deletion strains, locus YNL307C, strain MCK1, stronger effect = lower value 1.01 | S. cerevisiae deletion strains, locus YNL322C, strain KRE1 (second series), stronger effect = lower value 1 | S. cerevisiae deletion strains, locus YNL322C, strain KRE1, stronger effect = lower value 1 | S. cerevisiae deletion strains, locus YNR049C, strain mso1, stronger effect = lower value 1.02 | S. cerevisiae deletion strains, locus YNR052C, strain pop2, stronger effect = lower value 1.02 | S. cerevisiae deletion strains, locus YOL006C, strain TOP1, stronger effect = lower value 1.01 | S. cerevisiae deletion strains, locus YOL012C, strain htz1 0.879 | S. cerevisiae deletion strains, locus YOL147C, strain pex11, stronger effect = lower value 1.01 | S. cerevisiae deletion strains, locus YOR001W, strain rrp6, stronger effect = lower value 1.01 | S. cerevisiae deletion strains, locus YOR061W, strain CKA2, stronger effect = lower value 1 | S. cerevisiae deletion strains, locus YOR069W, strain VPS5, stronger effect = lower value 0.998 | S. cerevisiae deletion strains, locus YOR070C, strain gyp1, stronger effect = lower value 0.993 | S. cerevisiae deletion strains, locus YOR080W, strain dia2, stronger effect = lower value 1.01 | S. cerevisiae deletion strains, locus YOR083W, strain WHI5, stronger effect = lower value 1.01 | S. cerevisiae deletion strains, locus YOR106W, strain vam3, stronger effect = lower value 1.02 | S. cerevisiae deletion strains, locus YOR136W, strain idh2, stronger effect = lower value 1.02 | S. cerevisiae deletion strains, locus YOR144C, strain elg1, stronger effect = lower value 1.02 | S. cerevisiae deletion strains, locus YOR184W, strain ser1, stronger effect = lower value 1.02 | S. cerevisiae deletion strains, locus YOR231W, strain MKK1, stronger effect = lower value 0.986 | S. cerevisiae deletion strains, locus YOR265W, strain rbl2, stronger effect = lower value 1.01 | S. cerevisiae deletion strains, locus YOR270C, strain vph1, stronger effect = lower value 0.993 | S. cerevisiae deletion strains, locus YOR290C, strain snf2, stronger effect = lower value 0.987 | S. cerevisiae deletion strains, locus YOR316C, strain cot1, stronger effect = lower value 1.01 | S. cerevisiae deletion strains, locus YPL051W, strain arl3, stronger effect = lower value 1.01 | S. cerevisiae deletion strains, locus YPL055C, strain LGE1, stronger effect = lower value 1.06 | S. cerevisiae deletion strains, locus YPL078C, strain atp4, stronger effect = lower value 0.968 | S. cerevisiae deletion strains, locus YPL106C, strain sse1, stronger effect = lower value 1.05 | S. cerevisiae deletion strains, locus YPL240C, strain hsp82, stronger effect = lower value 0.988 | S. cerevisiae deletion strains, locus YPL241C, strain CIN2, stronger effect = lower value 1.01 | S. cerevisiae deletion strains, locus YPL256C, strain CLN2, stronger effect = lower value 0.961 | S. cerevisiae deletion strains, locus YPR119W, strain clb2, stronger effect = lower value 1.01 | S. cerevisiae deletion strains, locus YPR141C, strain kar3, stronger effect = lower value 1 | S. cerevisiae deletion strains, locus YPR163C, strain tif3, stronger effect = lower value 1.02 | S. cerevisiae deletion strains, locus YPR167C, strain met16, stronger effect = lower value 1.01 | S. cerevisiae deletion strains, strain wtn01, stronger effect = lower value 1.02 | S. cerevisiae strains, strain wild type, stronger effect = lower value 1.01
